Assay outcomes deposited in PubChem BioAssay by National Center for Advancing Translational Sciences (NCATS).
Marburg entry – blocks Marburg virus binding or cell entry. Marburg virus pseudotype entry/binding inhibition, cell-based. Potency, µM (doses to about 49.2 µM), inactives show at the highest dose activity change, negative = inhibition, hits mostly inhibitors. 18,000 compounds, 6.5% hits. AID 720532
Lassa entry – Lassa virus entry inhibition | Lassa virus pseudotyped entry inhibition, cell-based qHTS | Potency, µM (doses to about 49.2 µM), without a hit: top-dose activity change, negative = inhibition, usual class: inhibitors | 18,000 compounds, 4.1% hits | AID 720533
* marks the source's active call; other numbers are inactive results; ? = inconclusive; . = no result shown; ! = not confirmed by another sample; [ ] = remark or other dose. The list is not random: actives were taken first. Their share in the collection is about 8%. The call rests on the fitted dose curve; tested in HEK293 cells. On the % scale 0 is the no-effect control and ±100 the full control effect; potency means the concentration at half of the fitted maximal effect.

SMILES	Marburg entry	Lassa entry
CC(=O)Oc1ccc2c(c1OC(C)=O)OCC1(O)Cc3c(cc(OC(C)=O)c(OC(C)=O)c3OC(C)=O)C21 (stereo not given)	7.9µM*	-19%
CCOc1ccccc1CN1CCCC(c2nc(C)ncc2-c2ccc(F)cc2)C1 (stereo not given)	10µM*	-15%
OC[C@@H](O)COc1cccc2ccccc12	-8%	-4%
CN1CCN2c3ncccc3Cc3ccccc3C2C1 (stereo not given)	?	1%
Nc1ncnc2c1ncn2C1OC(CO)C(O)C1O (stereo not given)	5%	0%
CN1C2CCC1CC(OC(=O)C(O)c1ccccc1)C2 (stereo not given)	1%	-1%
c1ccc(CN(CC2=NCCN2)c2ccccc2)cc1	?	-4%
COC(=O)NCC=Cc1nc(CCCO)co1	-24%[8.59 µM]	-24%[8.59 µM]
COc1cccc2c1[C@H](C=Cc1ccccc1)[C@@H]([C@H](O)CO)OC2	-11%[8.59 µM]	?
COC(=O)CC=C1c2ccc3c(c2[C@@H](OC)[C@@H]1C)OCO3	-6%[8.59 µM]	-2%[8.59 µM]
CCCN1CCC=C(c2ccc(Nc3nc(Nc4ccccc4C(N)=O)c4cc[nH]c4n3)c(C)c2)C1	?	-1%
CC1(S(=O)(=O)O)CC(=O)c2ccccc2C1=O (stereo not given)	14µM*	25µM*
CN(C)c1ccc(-c2nccc(NCc3ccccc3)n2)cc1	?	-18%
OCCOCCN1CCN(C(c2ccccc2)c2ccc(Cl)cc2)CC1 (stereo not given)	?	-17%
C=C1[C@@H]2CCN3C(=O)N[C@@H](c4ccccc4)[C@@]1(C(=O)OCC)C23 (stereo not given in full)	?	17%[8.59 µM]
O=C1[C@H]2[C@@H]3[C@@H](O)[C@H](O)CC(=NOCc4ccccc4)[C@@H]3CC[C@H]2C(=O)N1C1CCCCC1	-14%[8.59 µM]	.
COc1ccc2c(c1)[C@@]13CCCCC1[C@@H](C2)N(C)CC3 (stereo not given in full)	8.9µM*	?
CCC(N)C(O)c1ccc(O)c(O)c1 (stereo not given)	-3%	9%
CN(C)c1ccc(C(=C2C=CC(=[N+](C)C)C=C2)c2ccccc2)cc1	1.4µM*!	2.2µM*
C#CCCCON=C1C[C@@H](O)[C@H](O)[C@H]2[C@@H]3C(=O)N(c4ccc(F)cc4F)C(=O)[C@@H]3CC[C@@H]12	-8%[8.59 µM]	17%[8.59 µM]
CCC(OC(C)=O)C(CC(C)NC)(c1ccccc1)c1ccccc1 (stereo not given)	7.9µM*	40µM*
NC1(c2ccc(-c3nc4ccn5c(=O)[nH]nc5c4cc3-c3ccccc3)cc2)CCC1	6.3µM*	?
CCOC(=O)c1c(C)n(C)c2ccc(O)cc12	6%	-4%
CN(C)CC[C@@H](c1ccccc1)c1ccccn1	-2%[17.8 µM]	-13%[17.8 µM]
Cc1c(C(=O)NCC2(N3CCCCC3)CCCC2)cnn1-c1nccc(-c2ccccc2F)n1	-18%	-9%
SMILES	Marburg entry	Lassa entry
COCCN1C(=O)NC(c2cccc(F)c2)C(C(C)=O)=C1C (stereo not given)	-6%[8.59 µM]	5%[8.59 µM]
COC(=O)C1=C(C(=O)OC)[C@@H]2N(Cc3ccccc3)c3ccccc3[C@@]23C[C@@H](C(=O)OC)N(C(=O)Nc2ccccc2F)C3=N1	-13%[8.59 µM]	-20%[8.59 µM]
CNCCC=C1c2ccccc2CCc2ccccc21	10µM*	32µM*
COc1cc(/C=C/C(=O)O)cc(OC)c1OC	2%	3%
NC(=O)[C@@H]1C[C@]2(NC(=O)NC2=O)c2cc(F)ccc2O1	2%	-14%
CC1CC2OC2/C=C\C=C/C(=O)Cc2c(Cl)c(O)cc(O)c2C(=O)O1 (stereo not given)	2.5µM*	7.9µM*
CCCC[C@]12Cc3c(ccc4ccccc34)[C@H](O1)c1c(cc(C)oc1=O)O2	34%[8.59 µM]	5%[8.59 µM]
CCOC(=O)CN1C(=O)NC(c2ccc(Br)cc2)C(C(C)=O)=C1C (stereo not given)	47%[8.59 µM]	39%[8.59 µM]
O=C1Nc2cccc(Br)c2[C@@]12O[C@H](COc1ccccc1)CC1=CCC[C@H]12	22%[8.59 µM]	-21%[8.59 µM]
CCN1C(=O)[C@@H]2[C@H]3[C@H](O)[C@H](O)CC(=NO[C@H](C)CN4CCCc5nc(C)c(C)cc54)[C@@H]3CC[C@H]2C1=O	2%[8.59 µM]	14%[8.59 µM]
CO[C@@H]1c2cc(F)ccc2C(=CCCOC(=O)CC=Cc2ccccc2)[C@H]1C	-24%[8.59 µM]	-5%[8.59 µM]
COc1cccc([C@@H]2Oc3ccc(Br)cc3[C@H](O)[C@@H]2O)c1	?	12%[8.59 µM]
CCCN1CCCC(c2ccc(Nc3nc(Nc4cc(F)ccc4C(N)=O)c4cc[nH]c4n3)c(OC)c2)C1 (stereo not given)	7.9µM*	?
CCn1c(-c2nonc2N)nc2c(C#CC(C)(C)O)nc(OCCNC)cc21	13µM*	.
CNCCC(Oc1ccc(C(F)(F)F)cc1)c1ccccc1 (stereo not given)	7.1µM*	18µM*!
C=CCOC(=O)N[C@H](c1ccc(-c2ccccc2)cc1)[C@H](C)C=CCC(=O)OC	-4%[8.59 µM]	.
Cc1cc(C(=O)Nc2cccc(-c3nc(CNC(=O)c4ccccc4C(F)(F)F)c(C)o3)c2)c(C)o1	-28%	?
CCN1C(=O)NC(c2ccccc2)C(C(=O)OC)=C1C (stereo not given)	7%[8.59 µM]	4%[8.59 µM]
CCC1(C2CCN(Cc3cc4ccccc4o3)CC2)NC(=O)N(CC2COc3ccccc3O2)C1=O (stereo not given)	32µM*	-30%
CC(C)=CCN1C(=O)[C@]2(O[C@H](COc3ccccc3)CC3=CCCC32)c2c(Br)cccc21 (stereo not given in full)	-17%[8.59 µM]	-9%[8.59 µM]
Oc1ccc2c3c1O[C@H]1c4[nH]c5c(c4C[C@@]4(O)[C@@H](C2)N(CC2CC2)CC[C@]314)C[C@]1(O)[C@H]2Cc3ccc(O)c4c3[C@@]1(CCN2CC1CC1)[C@@H]5O4	3%	-10%
FC(F)(F)CNc1nccc(-c2cnn3ncccc23)n1	-4%	.
Cc1cc(O)cc(C)c1C=Cc1cncc(-c2nn[nH]n2)c1	-16%	38%
CO[C@H]1[C@H](NC(=O)c2ccsc2)c2ccccc2C12CCN(Cc1cc(Cl)ccc1O)CC2	14µM*	-28%
COc1ccc(C[C@H](N)C(=O)N[C@H]2[C@@H](O)[C@H](n3cnc4c(N(C)C)ncnc43)O[C@@H]2CO)cc1	4µM*	4.5µM*
